Assay outcomes from PubChem.
p53 reactivator – restores transcriptional activity of mutant p53 | H1299 p53-A138V BP100-luciferase reporter, luminescence, 24 h | Potency, µM (top dose mostly 92.2 µM), actives largely listed as activators | hit rate 0.063% among 320,000; also: nearly all actives have a fitted effect of over 45% in size
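p53-null H1299 cells stably carrying temperature-sensitive p53-A138V and a BP100-luciferase reporter were pinned with compounds (4-point, 1:5 series) and held 24 hrs at 37 deg C. Luminescence was read 10 min after detection reagent.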
Six1-Eya2 inh – inhibitors of human Six1/Eya2 interaction. activity change, % (test concentration not listed). AID 651725. Q15475+O00167. AlphaScreen GST-Six1/His-Eya2 binding, biochemical; stronger effect = lower value. hit rate 0.56% among 360,000; in the data active = activity change below about -65%; inconclusive = mostly about -30% to -63%
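AlphaScreen luminescence read after one hour at 37 °C in darkness. Pin-transferred compounds met GST-Six1 and His-Eya2 protein (5X stock 250 nM/500 nM) plus glutathione donor and Ni-chelate acceptor beads (5X, 50 ug/mL).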
RORg inh – ROR gamma (mouse) transcription inhibition | AID 2551 | hit rate 5.4% among 310,000 | Drosophila S2 Gal4-RORgamma UAS-luciferase reporter, 20 h | Potency, µM (highest dose often 53.6 µM), hits mostly inhibitors; also: nearly all actives have a fitted effect of over 60% in size
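Luciferase reporter read in Schneider cells carrying Gal4-RORγ (mouse) and UAS-Photinus luciferase; cells given compound 1 h before 700 uM copper sulfate induction, then incubated 20 h at ambient temperature.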
Gal4-VP16 FLuc – counter-screen for ROR gamma inhibitors: Gal4-VP16 reporter | Drosophila S2 Gal4-VP16 UAS-luciferase, luminescence, 20 h | Potency, µM (titrated, usually from 53.6 µM), usual class: inhibitors | hit rate 3.5% among 310,000 | AID 2546;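 also: Gal4-VP16 expression switched on by copper sulfate through the metallothionein promoter; nearly all actives have a fitted effect of over 50% in size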
CtBP-E1A inh – blocks the CtBP interaction with E1A; activity change, % (concentration not given with the values); AlphaScreen GST-E1A/His-CtBP binding, 1536-well; stronger effect = lower value; AID 651724; hit rate 0.49% among 340,000; in the data active = activity change below about -65%; inconclusive = mostly about -30% to -63%
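Homogeneous bead-based format: GST-tagged E1A captured on glutathione donor beads, His-tagged CtBP on nickel acceptor beads; compounds precede bead addition by 2 h at 37 °C.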
Of the large screens only hits and unclear results are named; the others gave an inactive call. Sampled rows, rich in hits. Any-hit rate of the full collection: about 5.4%. Unless noted, calls follow the shape of the dose curve; as a rule, active = well fitted curve in the direction sought with a large enough effect; inconclusive = small, poorly fitted or top-dose-only effect, or another doubt; inactive = no such curve, though single readings can be large; an effect the other way counts as inactive or inconclusive.

CC1C/C(=C/c2cccn2C)C(=O)/C(=C/c2cccn2C)C1 (configuration not stated)	Six1-Eya2 inh inconclusive, RORg inh 13µM, Gal4-VP16 FLuc inconclusive, CtBP-E1A inh inconclusive
C=CCn1c(Oc2ccc(C=O)cc2OCC)nc2c1c(=O)n(C)c(=O)n2C	none (no result: CtBP-E1A inh)
O=C(NNC1=C(C(=O)C(F)(F)F)CCC1)c1cccc(O)c1	p53 reactivator inconclusive, RORg inh 5µM, Gal4-VP16 FLuc 3.5µM
O=C(c1ccco1)N1CCC2(CC1)CCN(c1ccccn1)CC2	none (no result: p53 reactivator, Six1-Eya2 inh, CtBP-E1A inh)
Fc1ccc(CNc2nc3ccccc3n3cnnc23)cc1	none
Cc1ccc(S(=O)(=O)NC(=O)C2(C)CCN2C(=O)Cc2ccc(Cl)cc2Cl)nc1 (configuration not stated)	none (no result: p53 reactivator, RORg inh, Gal4-VP16 FLuc)
CCOc1ccc(C(=O)NC(=S)Nc2ccc(N3CCC(C)CC3)cc2)cc1[N+](=O)[O-]	RORg inh 0.4µM, Gal4-VP16 FLuc inconclusive
Cc1ccccc1C(=O)c1ccccc1C(=O)c1ccccc1	none (no result: p53 reactivator, RORg inh, Gal4-VP16 FLuc)
Cc1ccc(N/N=C(\C#N)C(=O)c2ccsc2)cc1	RORg inh inconclusive (no result: CtBP-E1A inh)
c1ccc(-c2nc3ccccc3[nH]2)nc1	p53 reactivator inconclusive, Six1-Eya2 inh inconclusive, RORg inh 5.6µM, Gal4-VP16 FLuc 6.3µM
O=C1C2CCCN2C(c2ccc(F)cc2)N1c1nccs1 (configuration not stated)	RORg inh inconclusive
COc1cccc(NC(=O)c2ccc(NC(=O)C3CC(=O)OC34CCCCC4)cc2)c1 (configuration not stated)	Six1-Eya2 inh inconclusive, CtBP-E1A inh -80.1
COc1cc(SC)ccc1C(=O)Nc1ccccn1	RORg inh 8.9µM, Gal4-VP16 FLuc 10µM
Cc1cc(C(=O)CN2CCC(C)CC2)c(C)n1-c1ccccc1F	RORg inh 5.6µM, Gal4-VP16 FLuc 4.5µM
O=C(Cn1c2ccccc2c(=O)c2ccccc21)Nc1cccc(F)c1	none (no result: CtBP-E1A inh)
CCc1ccc2oc(-c3cc(N)ccc3O)nc2c1	RORg inh 2.5µM, Gal4-VP16 FLuc 4µM
CNC(=S)NC12CC3CC(CC(C3)C1)C2	RORg inh 2.5µM, Gal4-VP16 FLuc 7.9µM
Cc1csc(SCC(=O)Nc2ccc(C)c(F)c2)n1	p53 reactivator inconclusive (no result: RORg inh, Gal4-VP16 FLuc, CtBP-E1A inh)
COc1cccc(/C=C/C(=C2/C(=O)N(c3ccccc3)N=C2C)c2ccc(C)cc2)c1OC	none
O=C(NCc1cccnc1)NC1(C(F)(F)F)Oc2ccc(Cl)cc2O1 (configuration not stated)	RORg inh 11µM, Gal4-VP16 FLuc inconclusive
Cc1ccccc1NC(=S)NCc1cccn1C	RORg inh inconclusive, Gal4-VP16 FLuc inconclusive
Cc1ccc2nc3nc4ccc[nH]c4cc3c2c1	RORg inh inconclusive (no result: p53 reactivator, Six1-Eya2 inh, CtBP-E1A inh)
O=C(Cc1ccccc1)Nc1ccc(NC(=O)c2ccco2)nc1	p53 reactivator inconclusive
Cc1ccc(NC(=S)NNc2ncc(C(F)(F)F)cc2Cl)c(C)c1	RORg inh 10µM, Gal4-VP16 FLuc inconclusive
COc1ccc(-n2c(-c3ccc(Br)cc3)c[n+]3c2CCCCC3)cc1	RORg inh inconclusive, Gal4-VP16 FLuc inconclusive (no result: CtBP-E1A inh)
CC(=O)NNc1ncnc2ccccc12	none (no result: CtBP-E1A inh)
COc1cc(SC)ccc1C(=O)Nc1ccc(OCC(=O)N2CCOCC2)cc1	RORg inh 10µM, Gal4-VP16 FLuc 11µM
COc1ncc2nc(C)c(=O)n(CCc3ccccc3)c2n1	none (no result: p53 reactivator, Six1-Eya2 inh, CtBP-E1A inh)
Cc1ccc(N(CC(=O)NCCc2ccccc2)C(=O)CCC(=O)Nc2cc(C)ccn2)cc1	none
COC(=O)N/N=C/c1cn(CCOc2ccccc2)c2ccccc12	RORg inh inconclusive
Cc1cc(-c2nc3ccccc3[nH]2)ccc1N	RORg inh inconclusive, Gal4-VP16 FLuc inconclusive
COc1ccc(S(=O)(=O)N[C@@H](C)C(=O)OCC(=O)Nc2cc3oc4ccccc4c3cc2OC)cc1	RORg inh inconclusive, Gal4-VP16 FLuc 16µM
COC(=O)N1C(=O)[C@@](c2ccccc2)(C2CCCCC2)N1C(=O)OC	RORg inh 7.9µM (no result: p53 reactivator)
CCN(CC)CCn1c(NCc2cc(OC)ccc2OC)nc2ccccc21	RORg inh inconclusive
O=C(O)C1=C(C(=O)Nc2cc(C(F)(F)F)ccc2Cl)CCCC1	none
CCCCNC(=O)Nc1nnc(-c2ccccc2)o1	RORg inh 4µM, Gal4-VP16 FLuc 5.6µM
CCC(C)(C)NC(=S)Nc1ccccc1C	RORg inh 4µM, Gal4-VP16 FLuc 11µM
CCOC(=O)CCNC(=O)c1ccc2nc(C3CCCCC3)oc2c1	RORg inh inconclusive (no result: p53 reactivator)
C/C(CC(=O)Nc1ccc(Cl)c(Cl)c1)=N\NC(N)=S	RORg inh 5.6µM, Gal4-VP16 FLuc 11µM
CC(C)(C)CC(=O)NC(=S)NCCc1ccccc1	RORg inh 7.08µM, Gal4-VP16 FLuc 10µM
CCCN1CCN(CCCNC(=O)c2ccccc2NC(=O)C2=C(C)OCCS2)CC1	none
Clc1ccc(CCNc2nc3ccccc3s2)cc1	RORg inh 11µM
CSc1nc(-c2ccc(F)cc2)cc(=O)[nH]1	none
C=CCNCC(=O)Nc1sc2c(c1C(=O)Nc1ccc(OC)cc1OC)CCC2	RORg inh 0.45µM, Gal4-VP16 FLuc 1.3µM
C/C(=N\NC(N)=S)c1cc(-c2ccccc2)c(-c2ccccc2)s1	RORg inh 0.45µM, Gal4-VP16 FLuc 1.4µM (no result: p53 reactivator)
CCC(C)c1ccc(NC(=O)c2c([N+](=O)[O-])cnn2CC)cc1 (configuration not stated)	p53 reactivator inconclusive, RORg inh inconclusive
Cc1ccc(-c2cc3cccc[n+]3cc2-c2ccc(C)cc2)cc1	RORg inh inconclusive, Gal4-VP16 FLuc 13µM
COCCCNc1nc2ccccc2[nH]c1=O	none
NC(=O)Oc1ccc(Cc2ccccc2)cc1	none (no result: p53 reactivator, Six1-Eya2 inh, CtBP-E1A inh)
COc1cccc(NC(=O)CN(C)C(=O)CCC(=O)c2cc(C)sc2C)c1	CtBP-E1A inh -77 (no result: RORg inh, Gal4-VP16 FLuc)
CC(/C=N\NC(=O)c1cc(C)oc1C)=C\c1ccccc1	p53 reactivator inconclusive, RORg inh 6.3µM, Gal4-VP16 FLuc inconclusive
C=CCn1c(Cc2nc3ccc(Cl)cc3[nH]2)n[nH]c1=S	p53 reactivator inconclusive, Six1-Eya2 inh inconclusive, RORg inh inconclusive
